The structures appear in SMILES notation. Where “and” joins values, the source holds several entries; their conditions need not be identical. Equal entries are not always repeated. Calls of active or inactive are those of the source. Cut-off read from the data, not from the text of the source, unless noted: active = parasite load remaining mostly below about 12% (no sharp cut-off); inactive = mostly above about 10%.

Assay [1] in a line: liver-stage malaria parasite growth inhibition, primary screen, cell-based, HepG2, luciferase luminescence, HepG2 viability (AID 624349).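 Note: 100% = mean of DMSO negative control wells on the same plate.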 The following applies: P. berghei liver stage in HepG2, luciferase luminescence, concentration not given here; parasite load remaining: stronger effect = lower value; viability: measured here: HepG2 viability without parasites.
Assay [2] in a line: stimulators of nuclear beta-catenin in C2C12, primary screen, imaging, WNT3A-conditioned medium, mouse C2C12, NPC library (AID 1117326; in the data active = nuclear beta-catenin stimulation mostly above about 4.2%, no sharp cut-off; inactive = mostly below about 10%; note: reference of the scale not given here). The following applies: stronger effect = higher value.

As to `CO/N=C1\CN(c2nc3c(cc2F)c(=O)c(C(=O)O)cn3C2CC2)CC1CN` (configuration not stated), the parasite load remaining in assay [1] was 155% (inactive) and 46.4% (inactive). Further, the viability in assay [1] was 85.7% and 106%. Further, the nuclear beta-catenin stimulation was 4.1% (inactive) in assay [2] (at 10 µM) and 3.4% in assay [2] (stimulation, at 2 µM).

With `Cc1[nH]c(C)c(Cl)c(=O)c1Cl`, in assay [1], the parasite load remaining was 132% (inactive) and 21.1% (inactive) and 5.5% (inactive); the viability is 78.8% and 117% and 80.5%. Besides, in assay [2] (at 10 µM), the nuclear beta-catenin stimulation is 1.4% (inactive). In assay [2] (stimulation, at 2 µM), the nuclear beta-catenin stimulation came to 0.4%.

Consider `CCC(=O)O[C@H]1[C@H](O[C@@H]2[C@@H](C)[C@H](O[C@H]3C[C@@](C)(OC)[C@@H](O)[C@H](C)O3)[C@@H](C)C(=O)O[C@H](CC)[C@@](C)(O)[C@H](O)[C@@H](C)C(=O)[C@H](C)C[C@@]2(C)O)O[C@H](C)C[C@@H]1N(C)C`, for which, in assay [1], the parasite load remaining is 85.6% (inactive) and 40.4% (inactive); the viability is 67.9% and 93.1%. The nuclear beta-catenin stimulation in assay [2] (at 10 µM) was 0.6% (inactive). Also, in assay [2] (stimulation, at 2 µM), the nuclear beta-catenin stimulation was -0.8%.

In the case of `CCC(Cc1c(I)cc(I)c(N)c1I)C(=O)O` (configuration not stated), in assay [1], the parasite load remaining is 85.1% (inactive) and 170% (inactive) and 66.3% (inactive); the viability is 78.9% and 86.3% and 103%. Further, the nuclear beta-catenin stimulation in assay [2] (at 10 µM) is 1.2% (inactive). Moreover, in assay [2] (stimulation, at 2 µM), the nuclear beta-catenin stimulation was -1.1%.

Turning to `O=c1ccc2ccccc2o1`, the parasite load remaining in assay [1] is 71% (inactive). Moreover, in assay [1], the viability worked out at 94.5%. The nuclear beta-catenin stimulation in assay [2] (at 10 µM) was -0.2% (inactive); in assay [2] (stimulation, at 2 µM), -0.6%.

Consider `COc1ccc(C(=O)CC(=O)c2ccc(C(C)(C)C)cc2)cc1`, for which, in assay [1], the parasite load remaining was 168% (inactive) and 61% (inactive); the viability is 84.8% and 202%. In addition, the nuclear beta-catenin stimulation in assay [2] (at 10 µM) was -0.4% (inactive). Further, the nuclear beta-catenin stimulation in assay [2] (stimulation, at 2 µM) was determined as 3%.

For `COc1cc(NS(=O)(=O)c2ccc(N)cc2)ncn1`, in assay [1], the parasite load remaining was 84.2% (inactive) and 61.4% (inactive) and 48% (inactive); the viability was 97.9% and 64.7% and 90.8%. The nuclear beta-catenin stimulation in assay [2] (at 10 µM) was 3% (inactive). In addition, the nuclear beta-catenin stimulation in assay [2] (stimulation, at 2 µM) was determined as 3.5%.

Take `CCCCN(CCCC)CCC(O)c1cc2c(Cl)cc(Cl)cc2c2cc(C(F)(F)F)ccc12` (configuration not stated): in assay [1], the parasite load remaining was 57.2% (inactive) and the viability was 69.5%. In addition, the nuclear beta-catenin stimulation in assay [2] (at 10 µM) is 5.2% (inactive). The nuclear beta-catenin stimulation in assay [2] (stimulation, at 2 µM) was determined as 0.7%.

With `COc1cc2c3cc1Oc1cc(ccc1O)C[C@@H]1c4c(cc(OC)c(O)c4Oc4ccc(cc4)C[C@@H]3N(C)CC2)CC[N+]1(C)C`, in assay [1], the parasite load remaining is 55.9% (inactive) and 65.3% (inactive); the viability is 118% and 192%. Moreover, in assay [2] (at 10 µM), the nuclear beta-catenin stimulation was 3.1% (inactive). Also, the nuclear beta-catenin stimulation in assay [2] (stimulation, at 2 µM) is -0.1%.

For `Cc1c(C(N)=O)cc([N+](=O)[O-])cc1[N+](=O)[O-]`, in assay [1], the parasite load remaining was 143% (inactive) and the viability came to 90.9%. Besides, the nuclear beta-catenin stimulation in assay [2] (at 10 µM) was -0.3% (inactive). Moreover, the nuclear beta-catenin stimulation in assay [2] (stimulation, at 2 µM) was -0.9%.

Consider `O=C(O)c1cn(-c2ccc(F)cc2)c2cc(N3CCNCC3)c(F)cc2c1=O`, for which, in assay [1], the parasite load remaining is 63.8% (inactive) and 65.5% (inactive) and 24.1% (inactive). In assay [1], the viability was 92.7% and 132% and 71%. In addition, the nuclear beta-catenin stimulation is 0.8% (inactive) in assay [2] (at 10 µM) and 2.8% in assay [2] (stimulation, at 2 µM).

As for `COc1c2occc2c(OC)c2c(=O)cc(C)oc12`, the parasite load remaining in assay [1] is 32.5% (inactive) and 95.1% (inactive). For the same compound, the viability in assay [1] was 48.9% and 88.8%. For the same compound, the nuclear beta-catenin stimulation was 2.2% (inactive) in assay [2] (at 10 µM) and 0.4% in assay [2] (stimulation, at 2 µM).

Consider `CC1CC(OC(=O)C(O)c2ccccc2)CC(C)(C)N1C` (configuration not stated), for which, in assay [1], the parasite load remaining was 101% (inactive) and the viability was 101%. In addition, the nuclear beta-catenin stimulation in assay [2] (at 10 µM) is -1.4% (inactive). Moreover, the nuclear beta-catenin stimulation in assay [2] (stimulation, at 2 µM) is -0.1%.

On to `O=C(O)CCCCC1CCSS1` (configuration not stated), for which, in assay [1], the parasite load remaining was 165% (inactive) and the viability was determined as 96.8%. In assay [2] (at 10 µM), the nuclear beta-catenin stimulation was 0% (inactive). In addition, the nuclear beta-catenin stimulation in assay [2] (stimulation, at 2 µM) is -0.2%.

On to `C/C=C(/C(=C/C)c1ccc(O)cc1)c1ccc(O)cc1`, for which, in assay [1], the parasite load remaining is 99.8% (inactive) and 85.1% (inactive) and 15.2% (inactive); the viability is 93.2% and 76.6% and 68.2%. Moreover, in assay [2] (at 10 µM), the nuclear beta-catenin stimulation is 20.4% (inactive). Moreover, in assay [2] (stimulation, at 2 µM), the nuclear beta-catenin stimulation worked out at 2.2%.

For `O=c1cc[nH]c(=S)[nH]1`, in assay [1], the parasite load remaining is 64% (inactive) and the viability stood at 87.2%. The nuclear beta-catenin stimulation in assay [2] (at 10 µM) was -0.3% (inactive). Moreover, in assay [2] (stimulation, at 2 µM), the nuclear beta-catenin stimulation turned out to be 1.5%.

Take `COc1ccc(C(=O)c2ccccc2O)c(O)c1`: in assay [1], the parasite load remaining is 83.1% (inactive) and 102% (inactive) and 55.6% (inactive); the viability is 96.9% and 79.4% and 89.9%. In addition, the nuclear beta-catenin stimulation in assay [2] (at 10 µM) is 1.1% (inactive). Further, the nuclear beta-catenin stimulation in assay [2] (stimulation, at 2 µM) was found to be 0.4%.

Regarding `C[C@]12CCC(=O)C=C1C=C[C@@H]1[C@@H]2CC[C@@]2(C)[C@H]1CC[C@@]21CCC(=O)O1`, in assay [1], the parasite load remaining is 17.5% (inactive) and the viability came to 73%. Also, in assay [2] (at 10 µM), the nuclear beta-catenin stimulation was 2.7% (inactive). For the same compound, in assay [2] (stimulation, at 2 µM), the nuclear beta-catenin stimulation is 1.9%.

Turning to `Cc1cc(CC(=O)O)n(C)c1C(=O)c1ccc(Cl)cc1`, in assay [1], the parasite load remaining is 103% (inactive) and 101% (inactive) and 54.3% (inactive); the viability is 94.3% and 67.7% and 106%. The nuclear beta-catenin stimulation in assay [2] (at 10 µM) was -0.6% (inactive). In addition, the nuclear beta-catenin stimulation in assay [2] (stimulation, at 2 µM) was 1.7%.

As to `O=C(O)CCNC(=O)c1ccccc1`, in assay [1], the parasite load remaining is 140% (inactive) and the viability turned out to be 88.4%. Moreover, the nuclear beta-catenin stimulation in assay [2] (at 10 µM) is 3.5% (inactive). In assay [2] (stimulation, at 2 µM), the nuclear beta-catenin stimulation came out at 0.2%.

For the compound `CCN(CC)C(=O)c1cccc(C)c1`, in assay [1], the parasite load remaining is 18.9% (inactive) and the viability is 97.4%. The nuclear beta-catenin stimulation in assay [2] (at 10 µM) was 6.1% (inactive). For the same compound, the nuclear beta-catenin stimulation in assay [2] (stimulation, at 2 µM) was 3.9%.

As for `CC[N+](C)(C)Cc1ccccc1Br`, the parasite load remaining in assay [1] is 80.1% (inactive). The viability in assay [1] is 101%. Besides, the nuclear beta-catenin stimulation in assay [2] (at 10 µM) was -0.9% (inactive); in assay [2] (stimulation, at 2 µM), 0.3%.

In the case of `O=c1oc2cc(O)ccc2s1`, in assay [1], the parasite load remaining was 62.7% (inactive) and the viability was determined as 88.6%. The nuclear beta-catenin stimulation in assay [2] (at 10 µM) is -2.6% (inactive). In assay [2] (stimulation, at 2 µM), the nuclear beta-catenin stimulation was determined as 0.6%.
